CYP2C19 activ: activators of human cytochrome P450 2C19; 96,000 tested, under 10 active; P33261; activation factor at 5 µM; recombinant CYP2C19, luciferin-H EGE luminescence; hits give high values; 0 = fully inhibited enzyme, 1 = untreated enzyme;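 active = activation factor of at least 2 at 5 µM in the primary screen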;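 also: 0 = wells with 2.5 mM tranylcypromine and 1 = vehicle-only wells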
Target sequence (P33261 whole entry, looked up): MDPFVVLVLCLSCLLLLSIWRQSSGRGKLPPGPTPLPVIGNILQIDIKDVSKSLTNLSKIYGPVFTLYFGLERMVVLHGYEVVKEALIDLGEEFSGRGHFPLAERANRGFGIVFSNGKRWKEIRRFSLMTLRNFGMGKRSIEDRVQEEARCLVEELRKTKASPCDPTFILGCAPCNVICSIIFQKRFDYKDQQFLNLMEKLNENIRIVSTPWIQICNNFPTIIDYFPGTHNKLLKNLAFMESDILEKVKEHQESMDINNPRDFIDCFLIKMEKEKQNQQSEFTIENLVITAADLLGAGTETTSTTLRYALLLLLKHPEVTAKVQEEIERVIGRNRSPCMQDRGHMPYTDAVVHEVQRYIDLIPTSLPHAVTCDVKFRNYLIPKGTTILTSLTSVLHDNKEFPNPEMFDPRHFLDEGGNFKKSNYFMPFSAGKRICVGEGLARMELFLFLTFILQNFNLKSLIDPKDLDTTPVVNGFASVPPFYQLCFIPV
CYP2C9 inh: blocks human cytochrome P450 2C9 | CYP2C9 Supersomes, luciferin-H conversion, luminescence | inhibition, % at 5 µM | hit rate 20% among 96,000 | AID 777;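 active = blocking of liver enzyme CYP2C9 beyond about 50% at 5 µM, limit read from the data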
CYP2C19 inh: inhibitors of human CYP2C19 | P33261 | CYP2C19 Supersomes, luciferin-H EGE luminescence, 30 min | inhibition, % at 5 µM | hit rate 21% among 96,000;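 active = CYP2C19 inhibition above a set limit at 5 µM in the primary screen, cut at about 50% in these data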;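 also: plate controls were negative control wells for no effect and 2.5 mM tranylcypromine positive control for full effect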
sEH activator: activators of human soluble epoxide hydrolase. purified human sEH enzymatic activity, activator screen. activation, % at 2 µM. hit rate 0.04% among 91,000; in the data active = activation above about 37%
CYP2C9 activ: CYP2C9 (human) activation. P11712. recombinant CYP2C9, luciferin-H conversion, luminescence; hits give high values; factor 1 = untreated enzyme, 0 = blocked. activation factor at 5 µM. hit rate 1.4% among 96,000;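 active = activation factor of 2 or more for CYP2C9 at a 5 µM dose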;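 also: 0 = sulfaphenazole-blocked wells and 1 = vehicle-only wells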
sEH inhibitor: blocks human soluble epoxide hydrolase activity. P34913. recombinant human sEH enzymatic activity assay. inhibition, % at 2 µM. hit rate 0.34% among 91,000. AID 707; in the data active = inhibition above about 80%
Starred values were filed as active, the others as inactive; . = not tested or not shown. This is a sample that favours compounds with a hit; in the whole collection about 27% have one here.

SMILES	CYP2C19 activ	CYP2C9 inh	CYP2C19 inh	sEH activator	CYP2C9 activ	sEH inhibitor
COc1cccc(Cn2nnc3c(=O)[nH]c(C4CCCN(C(=O)c5ccccc5Cl)C4)nc32)c1 (centres undefined)	0.6	83*	39	-20	0.2	19
COC(=O)c1ccc(CSc2nc3scc(-c4cccs4)c3c(=O)[nH]2)o1	0.8	57*	24	-5	0.4	4
CC1CCN(S(=O)(=O)c2cccc(C(=O)Nc3nccs3)c2)CC1	0.9	14	12	1	0.9	-1
Cn1ccnc1C(O)c1ccc(OCc2ccccc2)cc1 (centres undefined)	0.5	14	51*	.	0.9	.
CC(=O)c1ccc2c(c1)C1C=CCC1C(c1ccncc1)N2 (centres undefined)	0.1	90*	92*	-12	0.1	9
N#Cc1ccccc1NCc1ccccc1	0.7	7	33	21	0.9	-17
O=C(COC(=O)c1ccc(Sc2ccccc2)c([N+](=O)[O-])c1)NC1CCCc2ccccc21 (centres undefined)	1.1	88*	-12	-13	0.1	14
CCOc1ccccc1CN1C(=O)c2ccccc2C1C(=O)NC(C)CC (centres undefined)	1	1	-2	-12	1	13
CC(=O)NCCn1c(SCc2cc(F)ccc2F)nc2ccccc2c1=O	0.2	99*	76*	-5	0	4
Cc1ccc(C(=O)Nc2ccc(S(=O)(=O)NCc3ccco3)cc2)cc1	0.8	26	22	-10	0.7	12
O=C1CC(N2CCN(c3cccc(C(F)(F)F)c3)CC2)C(=O)N1c1ccccc1 (centres undefined)	1.1	18	-8	3	0.8	-2
Cn1c(CC2C(=O)Nc3ccc(Br)cc32)nc2ccccc2c1=O (centres undefined)	0.5	82*	45	-10	0.2	8
Cc1ccccc1C(=O)c1cccn1CC(=O)N1CCCCCC1	0.7	32	33	0	0.7	-4
COc1ccc(OC)c(S(=O)(=O)Nc2cccc(C(C)=O)c2)c1	0	66*	98*	-6	0.3	11
Cc1ccc(-n2c(Cc3ccccc3)nnc2SCC(=O)NNC(=O)Cc2ccccc2)cc1	0.8	41	22	-11	0.6	13
COc1ccc(CNC2CC(=O)N(C)C2=O)cc1 (centres undefined)	0.8	6	20	.	0.9	.
Cc1cc(-c2nnc3n2CCCCC3)c(C)n1-c1ccccc1	0.7	51*	34	1	0.5	0
COc1ccccc1NC(=S)NCCc1c[nH]c2ccccc12	0.1	-135	86*	5	2.4*	-6
Cc1ccccc1Cn1ccc(NC(=O)c2cnn3c2NC(c2ccccc2)CC3C(F)(F)F)n1 (centres undefined)	0.3	96*	67*	8	0	-10
O=C(C1CCCCC1)N1CCN(c2ncccn2)CC1	0.8	11	16	0	0.9	0
O=C(CCCC(=O)OCC1CCCO1)OCC1CCCO1 (centres undefined)	1	38	-1	-4	0.6	1
Cc1ccc(Cl)cc1NC1=NC(=S)N(C(C)C)C12CCCCC2	.	.	.	-8	.	10
O=S1(=O)C=C(Sc2nc3ccccc3s2)c2ccccc21	1	4	4	.	1	.
Cc1ccc(OCC(=O)Nc2ccc(-c3nc4ncccc4o3)cc2)c(C)c1	0.4	46	63*	-31	0.5	31
CCOc1ccc2[nH]c(=O)c(C(c3nnnn3C3CCCCC3)N3CCN(C)CC3)cc2c1 (centres undefined)	1.1	-5	-6	.	1.1	.
SMILES	CYP2C19 activ	CYP2C9 inh	CYP2C19 inh	sEH activator	CYP2C9 activ	sEH inhibitor
Cc1onc(-c2ccccc2Cl)c1C(=O)Nc1ccccc1C(N)=O	0.4	38	56*	6	0.6	-5
COc1ccc(CNC(=O)Cc2csc(Nc3nc(=S)[nH]c4ccccc34)n2)cc1	0.3	86*	66*	-12	0.1	10
c1ccc(-n2ncc3c2ncn2nc(-c4ccco4)nc32)cc1	0.9	18	6	-9	0.8	8
COc1ccc(C(=O)O)cc1S(=O)(=O)Nc1cccc(C)c1	1.1	-10	-13	4	1.1	-2
CCn1c(=O)cc(OCC(=O)NC(C)c2ccc3c(c2)OCCO3)c2ccccc21 (centres undefined)	0.9	16	10	-34	0.8	35
CN(C)c1ccc(N/C=C/C(=O)c2ccc(F)cc2)cc1	0.3	5	69*	-4	0.9	9
O=C(O)CCc1nn2c3ccccc3nc2n(CCN2CCCCC2)c1=O	.	.	.	57*	.	-54
CCOc1ccc(CCNC(=O)C2CCCN(S(=O)(=O)c3c(C)n[nH]c3C)C2)cc1OCC (centres undefined)	0.7	40	29	-13	0.6	16
COC(=O)c1cc(COc2ccc3oc(C)c(C(=O)OC(C)C)c3c2)c(C)o1	0.1	84*	88*	-3	0.2	4
COc1ccccc1CN1C(=O)C2CC=CCC2C1=O (centres undefined)	0.7	-17	30	8	1.2	-7
O=c1cc(-c2ccccc2)nc2nc(-c3ccccc3)[nH]n12	1	59*	-1	15	0.4	-15
CCc1c(C#N)c(SCCC(=O)Nc2ccc(OC)cc2)nc2c1C(=O)CC(C)(C)C2	0.2	84*	83*	10	0.2	-7
CCOc1ccc(N2C(=O)CC(NCc3ccc(F)cc3)C2=O)cc1 (centres undefined)	0.8	15	16	6	0.9	-10
CCCC1CCc2c(c3ccccc3[nH]c2=O)O1 (centres undefined)	0.6	25	42	18	0.8	-15
CCC(NC(=O)NCc1cccnc1)(C(F)(F)F)C(F)(F)F	0.1	73*	87*	13	0.3	-14
Cc1ccc2c(c1)N(CC(=O)OC(CC(C)C)C(=O)NC1CCCC1)C(=O)CO2 (centres undefined)	0.3	63*	69*	.	0.4	.
Cc1cc(C)n2nc(C(=O)Nc3ccc4c(c3)OCO4)cc2n1	0.9	9	5	-2	0.9	1
CCOC(=O)c1c(C)nn(Cc2cccc(Cl)c2)c1N	0.8	90*	24	2	0.1	-2
CC(C(=O)NCc1ccco1)n1cc(C(=O)c2ccco2)c2ccccc21 (centres undefined)	0.8	30	20	2	0.7	0
CC(=O)c1ccc(N2CCC(c3cc(-c4ccc(Cl)cc4Cl)n[nH]3)CC2)c([N+](=O)[O-])c1	0.5	59*	51*	2	0.4	-5
COc1cccc(Cn2c(N)c(C#N)c3nc4ccccc4nc32)c1OC	0.7	17	25	-2	0.8	0
OCCn1c(-c2ccc3c(c2)OCO3)csc1=Nc1ccccc1	0	87*	96*	5	0.1	-6
CC1(C)CC(=O)C2=C(C1)N(c1ccc(F)cc1)C(=O)CC2c1cccnc1 (centres undefined)	1	-6	-4	.	1.1	.
N#Cc1nc(Cc2cccc3ccccc23)oc1NCCN1CCOCC1	1.1	-8	-11	17	1.1	-21
O=C(NCc1ccco1)c1cc(-c2ccc(F)cc2)on1	0.9	3	11	.	1	.
